# About 8,800 targets were measured; listed, in parts, are those with a hit and a random draw of the rest. About 0.5% of all pairs of compound and target were hits. A number with no mark means an inactive call.
# How the values were obtained:
# Test in all cases: log2 fold change, soluble protein after heating vs DMSO (PISA); higher = thermal stabilisation; K562 lysate, 10 uM; active = over 0.2 and 3.5 SD of the protein, either way, in both replicates (recomputed)
# ibrutinib = compound: C=CC(=O)N1CCC[C@@H](n2nc(-c3ccc(Oc4ccccc4)cc3)c3c(N)ncnc32)C1 [ibrutinib]
# Method in brief: (§1)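 To prepare the extract, K562 pellets were dounce-homogenised in PBS pH 7.4 with 1 mM MgCl2, giving crude material at 1 mg/mL protein. This was treated with 10 μM compound for 30 min, then heated in aliquots for 3 min over 48°C-58°C before pooling and addition of NP-40 to 0.5% at 4°C. Centrifugation at 21,000xg for 90 min left soluble protein in the supernatant, which TMTpro 16plex LC-MS/MS quantified with equalised channel sums. Results are log-two fold changes in thermal stability compared with solvent controls, from duplicates.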
# [1] = compound: CC(=O)c1cnc2ccc(-c3cc(Cl)c(O)c(Cl)c3)nc2c1N[C@H]1CC[C@H](CN(C)C)CC1
# Method in brief: as §1
# ralimetinib = compound: CC(C)(C)Cn1c(N)nc2ccc(-c3[nH]c(C(C)(C)C)nc3-c3ccc(F)cc3)nc21 [ralimetinib]
# Method in brief: as §1
# [2] = compound: CC(C)(O)CC(=O)NCCn1ccc2ncnc(Nc3ccc(Oc4cccc(C(F)(F)F)c4)c(Cl)c3)c21
# Method in brief: as §1
# [3] = compound: CC(C)C1=C2N=C(C=C(N2N=C1)NCC3=CC=CC=C3)NCCCCCCN
# Method in brief: as §1
# [4] = compound: CC1=C(C(CC(=O)N1)C2=CC=C(C=C2)C(F)(F)F)C(=O)NC3=C(C=C4C(=C3)C=NN4)F
# Method in brief: as §1
# [5] = compound: CC1=C(C2=C(C=C1)C(=O)C3=CC=CC=C3N2CCCN)C
# Method in brief: as §1
# [6] = compound: CC1=C(C=C(C=C1)NC(=O)C2=CC(=CC=C2)C(C)(C)C#N)NC3=CC4=C(C=C3)N=CN(C4=O)C
# Method in brief: as §1
# [7] = compound: CC1=C(C=C(C=C1)NC(=O)C2=CC(=CC=C2)N(C)C)NC(=O)C3=CC=C(C=C3)O
# Method in brief: as §1
# [8] = compound: CC1=CC=C(C=C1)SC2=C3C=C(SC3=CN=C2)C(=O)N
# Method in brief: as §1
# vemurafenib = compound: CCCS(=O)(=O)Nc1ccc(F)c(C(=O)c2c[nH]c3ncc(-c4ccc(Cl)cc4)cc23)c1F [vemurafenib]
# Method in brief: as §1
# [9] = compound: CCCS(=O)(=O)Nc1ccc(F)c(C(=O)c2c[nH]c3ncc(Cl)cc23)c1F
# Method in brief: as §1
# barasertib = compound: CCN(CCCOc1ccc2c(Nc3cc(CC(=O)Nc4cccc(F)c4)[nH]n3)ncnc2c1)CCOP(=O)(O)O [barasertib]
# Method in brief: as §1
# [10] = compound: CC[C@@H]1C(=O)N(C)c2cnc(Nc3ccc(C(=O)NC4CCN(C)CC4)cc3OC)nc2N1C1CCCC1
# Method in brief: as §1
# volasertib = compound: CC[C@@H]1C(=O)N(C)c2cnc(Nc3ccc(C(=O)N[C@H]4CC[C@H](N5CCN(CC6CC6)CC5)CC4)cc3OC)nc2N1C(C)C [volasertib]
# Method in brief: as §1
# [11] = compound: CCn1c(C(=O)N(C2CC2)C2CC2)cc2c3c(ncn3C)c(Nc3cc(C)n(C)n3)nc21
# Method in brief: as §1
# [12] = compound: CCn1cc(-c2ccnc3[nH]c(-c4cccc(CN(C)C)c4)cc23)c(-c2ccc(NC(=O)N(C)C)cc2)n1
# Method in brief: as §1
# [13] = compound: CN1CCC(CNc2ccc3ncc(-c4cccc(OC(F)(F)F)c4)n3n2)CC1
# Method in brief: as §1
# saracatinib = compound: CN1CCN(CCOc2cc(OC3CCOCC3)c3c(Nc4c(Cl)ccc5c4OCO5)ncnc3c2)CC1 [saracatinib]
# Method in brief: as §1
# sotrastaurin = compound: CN1CCN(c2nc(C3=C(c4c[nH]c5ccccc45)C(=O)NC3=O)c3ccccc3n2)CC1 [sotrastaurin]
# Method in brief: as §1
# UniProt P47736, sequence (P47736 whole entry, looked up): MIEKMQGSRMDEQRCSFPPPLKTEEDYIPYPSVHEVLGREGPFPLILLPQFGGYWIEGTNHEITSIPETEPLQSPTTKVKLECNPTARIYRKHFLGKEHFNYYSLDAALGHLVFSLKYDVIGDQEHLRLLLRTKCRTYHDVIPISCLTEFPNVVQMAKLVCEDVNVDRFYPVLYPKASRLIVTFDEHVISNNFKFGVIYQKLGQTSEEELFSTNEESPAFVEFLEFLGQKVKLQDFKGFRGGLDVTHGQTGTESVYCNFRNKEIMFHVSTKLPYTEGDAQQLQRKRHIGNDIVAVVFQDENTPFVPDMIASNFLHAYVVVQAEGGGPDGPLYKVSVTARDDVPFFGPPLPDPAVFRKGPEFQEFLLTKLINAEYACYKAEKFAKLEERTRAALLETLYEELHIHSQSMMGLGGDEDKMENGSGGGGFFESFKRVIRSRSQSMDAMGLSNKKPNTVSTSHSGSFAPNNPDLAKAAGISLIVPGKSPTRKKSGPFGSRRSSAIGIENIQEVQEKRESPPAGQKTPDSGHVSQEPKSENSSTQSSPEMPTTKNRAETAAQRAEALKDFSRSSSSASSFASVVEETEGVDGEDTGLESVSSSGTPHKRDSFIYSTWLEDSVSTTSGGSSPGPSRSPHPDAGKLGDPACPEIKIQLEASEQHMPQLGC
# UniProt O75880, sequence (O75880 whole entry, looked up): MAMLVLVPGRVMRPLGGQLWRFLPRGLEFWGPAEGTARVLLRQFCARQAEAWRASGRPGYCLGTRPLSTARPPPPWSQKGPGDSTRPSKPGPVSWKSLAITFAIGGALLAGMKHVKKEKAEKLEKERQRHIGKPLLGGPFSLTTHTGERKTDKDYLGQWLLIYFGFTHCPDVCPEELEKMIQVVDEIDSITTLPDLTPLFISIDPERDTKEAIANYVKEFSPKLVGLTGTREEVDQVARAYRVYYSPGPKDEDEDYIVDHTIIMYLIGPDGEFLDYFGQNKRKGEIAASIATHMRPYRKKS
# UniProt Q05823, sequence (Q05823 whole entry, looked up): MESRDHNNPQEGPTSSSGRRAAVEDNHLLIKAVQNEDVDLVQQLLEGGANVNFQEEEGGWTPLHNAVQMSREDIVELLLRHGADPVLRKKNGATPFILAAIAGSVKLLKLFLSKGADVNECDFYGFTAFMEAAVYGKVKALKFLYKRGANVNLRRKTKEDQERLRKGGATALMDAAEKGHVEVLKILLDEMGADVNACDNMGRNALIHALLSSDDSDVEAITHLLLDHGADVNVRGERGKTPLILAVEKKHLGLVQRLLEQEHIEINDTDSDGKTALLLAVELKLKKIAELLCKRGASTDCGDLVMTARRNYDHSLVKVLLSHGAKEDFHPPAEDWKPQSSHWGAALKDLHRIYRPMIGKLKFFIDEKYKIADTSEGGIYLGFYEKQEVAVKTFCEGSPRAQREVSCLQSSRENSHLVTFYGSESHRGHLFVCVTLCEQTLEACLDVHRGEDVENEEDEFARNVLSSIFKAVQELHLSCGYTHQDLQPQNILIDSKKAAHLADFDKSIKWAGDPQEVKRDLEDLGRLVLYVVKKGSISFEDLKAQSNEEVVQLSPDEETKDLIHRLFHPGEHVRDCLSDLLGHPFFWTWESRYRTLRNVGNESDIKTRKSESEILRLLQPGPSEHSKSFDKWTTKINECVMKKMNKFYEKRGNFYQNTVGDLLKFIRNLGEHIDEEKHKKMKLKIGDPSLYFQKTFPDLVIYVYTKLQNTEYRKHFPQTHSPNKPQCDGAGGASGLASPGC
# UniProt Q9UL25, sequence (Q9UL25 whole entry, looked up): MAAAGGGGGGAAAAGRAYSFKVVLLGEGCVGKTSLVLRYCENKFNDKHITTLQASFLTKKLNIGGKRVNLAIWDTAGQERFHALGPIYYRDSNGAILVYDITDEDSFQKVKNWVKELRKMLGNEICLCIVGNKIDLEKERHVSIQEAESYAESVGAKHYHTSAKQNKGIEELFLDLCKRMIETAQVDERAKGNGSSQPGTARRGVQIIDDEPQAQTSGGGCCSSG
# UniProt Q9HBH5, sequence (Q9HBH5 whole entry, looked up): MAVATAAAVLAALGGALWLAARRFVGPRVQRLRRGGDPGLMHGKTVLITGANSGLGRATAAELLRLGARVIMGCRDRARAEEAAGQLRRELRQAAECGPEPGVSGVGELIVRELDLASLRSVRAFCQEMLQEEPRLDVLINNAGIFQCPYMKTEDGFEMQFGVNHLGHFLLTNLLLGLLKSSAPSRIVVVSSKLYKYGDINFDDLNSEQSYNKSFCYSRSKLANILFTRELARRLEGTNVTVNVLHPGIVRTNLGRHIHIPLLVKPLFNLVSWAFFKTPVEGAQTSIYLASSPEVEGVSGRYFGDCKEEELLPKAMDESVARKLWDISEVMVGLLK
# UniProt P35241, sequence (P35241 whole entry, looked up): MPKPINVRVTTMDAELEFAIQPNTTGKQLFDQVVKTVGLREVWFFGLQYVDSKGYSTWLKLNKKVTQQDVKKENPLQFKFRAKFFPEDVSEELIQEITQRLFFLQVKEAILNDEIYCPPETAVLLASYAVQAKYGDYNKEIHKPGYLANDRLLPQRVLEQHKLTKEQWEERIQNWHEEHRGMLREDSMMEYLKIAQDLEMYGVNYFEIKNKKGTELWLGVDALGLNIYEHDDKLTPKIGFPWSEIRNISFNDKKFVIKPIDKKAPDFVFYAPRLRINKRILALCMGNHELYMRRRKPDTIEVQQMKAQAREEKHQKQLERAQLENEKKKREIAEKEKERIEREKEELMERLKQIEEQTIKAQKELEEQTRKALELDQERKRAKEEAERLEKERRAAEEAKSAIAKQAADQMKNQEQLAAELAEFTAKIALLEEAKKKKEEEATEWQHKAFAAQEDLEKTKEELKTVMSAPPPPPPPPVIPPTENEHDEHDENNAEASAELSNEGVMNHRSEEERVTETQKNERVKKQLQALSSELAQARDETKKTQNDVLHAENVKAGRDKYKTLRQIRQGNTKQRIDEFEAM
# UniProt Q15283, sequence (Q15283 whole entry, looked up): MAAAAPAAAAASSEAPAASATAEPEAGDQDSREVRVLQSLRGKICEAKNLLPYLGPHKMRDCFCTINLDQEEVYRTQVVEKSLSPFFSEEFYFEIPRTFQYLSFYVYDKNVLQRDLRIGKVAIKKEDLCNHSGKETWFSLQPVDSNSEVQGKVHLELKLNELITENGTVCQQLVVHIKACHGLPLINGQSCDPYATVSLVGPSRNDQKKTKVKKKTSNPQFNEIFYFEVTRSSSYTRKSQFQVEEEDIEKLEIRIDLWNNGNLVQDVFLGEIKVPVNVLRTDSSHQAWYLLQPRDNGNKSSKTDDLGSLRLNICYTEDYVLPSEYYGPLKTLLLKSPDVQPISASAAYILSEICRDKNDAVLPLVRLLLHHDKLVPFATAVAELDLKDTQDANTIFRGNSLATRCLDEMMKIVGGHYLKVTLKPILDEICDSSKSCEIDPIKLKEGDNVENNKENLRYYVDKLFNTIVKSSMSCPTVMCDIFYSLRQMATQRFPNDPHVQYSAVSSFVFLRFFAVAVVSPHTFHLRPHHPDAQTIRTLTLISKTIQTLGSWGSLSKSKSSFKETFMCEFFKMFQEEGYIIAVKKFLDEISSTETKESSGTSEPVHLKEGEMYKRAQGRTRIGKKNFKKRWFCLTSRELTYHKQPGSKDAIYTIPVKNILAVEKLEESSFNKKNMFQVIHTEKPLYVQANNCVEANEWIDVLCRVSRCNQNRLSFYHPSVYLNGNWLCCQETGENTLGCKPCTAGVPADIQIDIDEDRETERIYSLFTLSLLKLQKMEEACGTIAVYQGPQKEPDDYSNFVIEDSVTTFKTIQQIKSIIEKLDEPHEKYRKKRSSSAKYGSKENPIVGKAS
# UniProt Q99574, sequence (Q99574 whole entry, looked up): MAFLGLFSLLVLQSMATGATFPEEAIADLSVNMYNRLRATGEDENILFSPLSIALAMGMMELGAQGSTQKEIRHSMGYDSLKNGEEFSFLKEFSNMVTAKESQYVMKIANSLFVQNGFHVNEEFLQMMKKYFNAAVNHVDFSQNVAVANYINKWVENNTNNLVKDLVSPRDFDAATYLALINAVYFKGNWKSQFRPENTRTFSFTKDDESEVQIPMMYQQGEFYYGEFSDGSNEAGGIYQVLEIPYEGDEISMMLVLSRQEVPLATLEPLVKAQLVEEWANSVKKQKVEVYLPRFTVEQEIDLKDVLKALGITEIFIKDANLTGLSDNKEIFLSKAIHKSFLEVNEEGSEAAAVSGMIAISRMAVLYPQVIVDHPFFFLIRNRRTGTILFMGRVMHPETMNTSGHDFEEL
# UniProt Q86U06, sequence (Q86U06 whole entry, looked up): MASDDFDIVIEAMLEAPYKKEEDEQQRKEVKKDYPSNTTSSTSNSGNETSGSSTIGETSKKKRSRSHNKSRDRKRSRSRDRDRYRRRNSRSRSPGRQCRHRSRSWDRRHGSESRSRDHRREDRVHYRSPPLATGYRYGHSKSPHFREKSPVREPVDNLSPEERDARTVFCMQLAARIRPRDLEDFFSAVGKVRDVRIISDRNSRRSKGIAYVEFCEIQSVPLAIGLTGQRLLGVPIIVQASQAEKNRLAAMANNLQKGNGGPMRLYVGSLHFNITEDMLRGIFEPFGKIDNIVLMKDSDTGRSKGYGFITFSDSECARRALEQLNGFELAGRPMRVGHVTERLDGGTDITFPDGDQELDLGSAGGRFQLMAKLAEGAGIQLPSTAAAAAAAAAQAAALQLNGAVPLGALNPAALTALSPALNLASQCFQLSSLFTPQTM
# UniProt Q7L523, sequence (Q7L523 whole entry, looked up): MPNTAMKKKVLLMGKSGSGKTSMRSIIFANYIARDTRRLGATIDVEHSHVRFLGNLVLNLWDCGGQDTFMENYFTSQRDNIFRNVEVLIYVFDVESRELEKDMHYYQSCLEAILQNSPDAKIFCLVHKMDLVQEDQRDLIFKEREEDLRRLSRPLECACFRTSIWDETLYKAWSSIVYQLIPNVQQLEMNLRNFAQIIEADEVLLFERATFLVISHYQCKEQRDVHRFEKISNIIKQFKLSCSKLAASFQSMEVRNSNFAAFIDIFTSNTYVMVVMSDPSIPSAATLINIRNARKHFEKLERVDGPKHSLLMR
Target,log2 fold change (ibrutinib),log2 fold change [1],log2 fold change (ralimetinib),log2 fold change [2],log2 fold change [3],log2 fold change [4],log2 fold change [5],log2 fold change [6],log2 fold change [7],log2 fold change [8],log2 fold change (vemurafenib),log2 fold change [9],log2 fold change (barasertib),log2 fold change [10],log2 fold change (volasertib),log2 fold change [11],log2 fold change [12],log2 fold change [13],log2 fold change (saracatinib),log2 fold change (sotrastaurin)
RHOA (UniProt P61586),0.36,-0.041,0.014,0.094,0.031,0.003,0.093,-0.02,-0.022,-0.006,0.003,-0.005,-0.07,0.069,0.009,0.042,0.45 (active),-0.06,0.009,0
RBMX (UniProt P38159),-0.034,-0.132,0.004,0.032,-0.029,-0.017,0.035,-0.016,-0.016,-0.006,-0.058,0.013,-0.026,-0.012,-0.02,0.067,-0.007,0.009,-0.031,-0.014
RASA2 (UniProt Q15283),0.034,-0.011,0.006,-0.038,0.014,0.023,0.004,0.033,0.019,-0.013,0.069,0.025,-0.02,-0.055,-0.018,0.02,-0.028,-0.013,0.068,-0.017
RAB21 (UniProt Q9UL25),0.026,-0.004,0.057,-0.02,-0.002,0.019,0.021,-0.023,-0.002,0.015,-0.038,-0.005,0.041,0.005,-0.006,0.008,0.262 (active),-0.06,0.029,-0.021
RDH14 (UniProt Q9HBH5),0.017,0.061,0.072,0.089,0.012,-0.031,0.053,-0.073,0.032,-0.012,0.038,0.026,-0.007,-0.076,-0.022,0.009,-0.228,0.061,-0.015,0.074
RBM23 isoform 2 (UniProt Q86U06),-0.125,-0.014,0.041,-0.096,0.081,0.151,-0.122,0.112,-0.022,0.05,0.2,0.02,0.234,-0.153,-0.011,0.058,-0.01,-0.143,0.064,0.131
SCO1 (UniProt O75880),0.029,0.006,-0.006,-0.072,-0.11,0.044,-0.011,0.021,-0.065,-0.023,-0.027,-0.012,-0.008,-0.009,0.025,-0.027,-0.01,0.016,0.006,0.016
RDX (UniProt P35241),-0.051,0,-0.003,0.002,0.012,-0.016,-0.011,-0.021,-0.002,-0.004,0,-0.008,0.003,0.016,0.017,-0.018,0.712 (active),-0.109,-0.018,-0.013
SERPINI1 (UniProt Q99574),0.063,0.075,0.001,0.024,0.005,0.056,0.004,-0.024,-0.028,-0.054,0.027,0.008,-0.006,0.024,-0.001,0.03,0.001,0.069,0,0.016
RAB3IL1 (UniProt E9PK89),0.066,0.045,-0.028,-0.08,-0.069,0.052,0.071,0.025,0.135,-0.031,-0.154,0.031,-0.001,-0.079,0.031,-0.054,0.026,-0.047,-0.043,-0.013
RNASEL (UniProt Q05823),-0.072,-0.033,0.037,-0.034,0,-0.023,0.001,0.01,0.013,0.027,-0.004,0.053,0.077,-0.017,-0.103,0.012,-0.006,-0.025,-0.011,0.024
RAF1 isoform 2 (UniProt P04049),-0.046,0.047,0.054,0.004,0.065,0.092,-0.055,0.359 (active),0,0.027,0.739 (active),-0.142,0.068,-0.159,-0.083,-0.029,-0.028,-0.037,-0.014,-0.041
RAP1GAP isoform 4 (UniProt P47736),-0.024,0.018,0.068,-0.037,0.051,0.003,-0.008,0.056,-0.009,-0.012,0.009,0.055,0.008,0.044,-0.075,0.003,-0.038,0.02,0.06,0.029
RRAGA (UniProt Q7L523),-0.114,0.008,-0.112,-0.524,0.006,0.005,-0.089,0.079,0.343,-0.113,0.111,0.092,-0.004,0.014,0.042,0.139,-0.011,0.051,0.081,-0.014
ROCK1 (UniProt Q13464),-0.002,-0.027,-0.005,-0.021,-0.003,0.096,-0.041,0.006,0.024,0.002,0.014,0.004,0.004,0.018,-0.045,0.001,-0.017,0.025,-0.017,0.015
RAE1 (UniProt P78406),-0.033,-0.01,0.007,0.185,-0.007,-0.022,0.012,-0.064,0.011,0.023,-0.017,-0.021,-0.051,0.04,-0.081,0.018,-0.355 (active),0.131,0.039,0.044

# Source: the supplement of paper PMC10849652
